Assay [1] is described as follows: IUF_NPC2-5_cytotoxicity_120hr: Cytotoxicity Assessment at 120 hours in the Leibniz Research Institute for Environmental Medicine (IUF) Neural Progenitor Cell Migration and Differentiation Assay (NPC2-5) (AID 2284307). The method, boiled down:
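Sphere plating starts differentiation and exposure together at day 0. Compound solution is half-replaced on day 3. At 120 h, medium supernatant is taken for an LDH membrane-integrity read based on resazurin reduction to resorufin fluorescence.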

Assay [2] can be described thus: IUF_NPC2-5_cell_number_120hr: Cell Number Assessment at 120 hours in the Leibniz Research Institute for Environmental Medicine (IUF) Neural Progenitor Cell Migration and Differentiation Assay (NPC2-5) (AID 2284308; active means hit-call score of the fitted dose curve at least 0.9, where 1 is the maximum; inactive means score below 0.9;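 further: count of Hoechst-stained nuclei in migration zone around plated human neural progenitor spheres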). Summed up: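 hNPC spheres, one per well, PDL/laminin, N2 medium, 37C, 5% CO2. Dosing day 0 → half-medium change with fresh compound day 3 → fix 120 h. Readout: Hoechst+ nuclei count, migration area; 7 concentrations plus solvent control.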

Assay [3] is described as follows: IUF_NPC2-5_viability_120hr: Viability Assessment at 120 hours in the Leibniz Research Institute for Environmental Medicine (IUF) Neural Progenitor Cell Migration and Differentiation Assay (NPC2-5) (AID 2284312; active means hit-call score of the fitted dose curve at least 0.9, where 1 is the maximum; inactive means score below 0.9). The method, boiled down: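 Human fetal (GW 16-19) neural progenitor spheres of 0.3 mm were plated on poly-D-lysine/laminin in N2 differentiation medium and exposed from day 0 for 120 h, with half-medium refresh at day 3. Viability was read as alamar blue resazurin-to-resorufin fluorescence against DMSO.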

Assay [4] is described as follows: CCTE_Mundy_HCI_iCellGluta_NOG_NeuriteLength: CCTE's Neurite Outgrowth Assay in iCellGluta cells for Neurite Length, Mundy Lab (AID 2284318). Summed up:
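Automated high-content imaging of betaIII-tubulin (Alexa Fluor-488) and Hoechst-stained cells gave neurite length, normalized to the DMSO baseline.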

A short description of assay [5]: IUF_NPC1_cytotoxicity_72hr: Cytotoxicity Assessment at 72 hours in the Leibniz Research Institute for Environmental Medicine (IUF) Neural Progenitor Cell Proliferation Assay (NPC1) (AID 2284332).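 Further: rising LDH signal means more cytotoxicity.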 Summed up:
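Spheres of primary human neural progenitors are plated one per well on day 0 in growth-factor medium and dosed at once. After three days at 37C, supernatant LDH is measured fluorimetrically via resazurin reduction.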

The nature of assay [6]: CCTE_Mundy_HCI_iCellGluta_NOG_NeuriteCount: CCTE's Neurite Outgrowth Assay in iCellGluta cells for Neurite Count, Mundy Lab (AID 2284342).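 Further: chemical exposure about 48 hours starting 2 hours after plating.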
In assay [7] the target is PGR (gene 5241) (UniProt P06401). The assay can be described thus: TOX21_PR_BLA_Followup_Agonist_ratio: Tox21 HEK293 Progesterone Receptor (PR) Agonism Beta-lactamase Follow-Up Assay, Ratio (AID 2283933). The method, boiled down: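 HEK293T PR-UAS-bla, 2% CS-FBS; 6 hr preincubation, cpd/DMSO pinned, 16 hr 37C/5% CO2; LiveBLAzer B/G 2 hr RT; FRET ch2/ch1 ratio, agonist direction vs DMSO. Viability by CellTiter-Glo in same wells.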

A short description of assay [8]: TOX21_PR_BLA_Followup_Agonist_viability: Viability Assessment in the Tox21 HEK293 Progesterone Receptor (PR) Agonism Beta-lactamase Follow-Up Assay (AID 2283935).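 Further: cells exposed to compound for 16 hr at 37 °C; signal loss means lower viability so actives are cytotoxic.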 The method, boiled down:
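HEK293T PR-UAS-bla, 3,000 cells/well, 2% CS-FBS; 6 hr pre-incubation; cpd in DMSO, 16 hr 37C; LiveBLAzer 2 hr RT, then CellTiter-Glo 30 min RT, luminescence. Decrease = lost viability.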

A short description of assay [9]: TOX21_PR_BLA_Followup_Antagonist_viability: Viability Assessment in the Tox21 HEK293 Progesterone Receptor (PR) Antagonism Beta-lactamase Follow-Up Assay (AID 2283936).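 Further: hits lower the luminescence signal meaning cytotoxicity.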 Summed up: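 PR-UAS-bla HEK293T cells (3,000/well, 2% charcoal-stripped FBS) given compound plus R5020 agonist, 16 h at 37C. CellTiter-Glo added after bla read, 30 min at room temperature; luminescence loss indicates cytotoxicity.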

The target of assay [10] is PGR (gene 5241) (UniProt P06401). In words: TOX21_PR_LUC_Followup_Agonist: Tox21 HEK293 Progesterone Receptor (PR) Agonism Luciferase Follow-Up Assay (AID 2283937; active means hit-call score of the fitted dose curve at least 0.9, where 1 is the maximum; inactive means score below 0.9). Summed up: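 Cells: HEK293-PR-A-luc, 3,000/well, 10% charcoal-stripped FBS assay medium. Compound added after 5 h; 16 h, 37C, 0% CO2. ONE-Glo luciferase, luminescence. Positive fit vs DMSO.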
Assay [11] has the same target. In words: TOX21_PR_LUC_Followup_Antagonist: Tox21 HEK293 Progesterone Receptor (PR) Antagonism Luciferase Follow-Up Assay (AID 2283938).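 Further: curve fitted upward as signal gain over DMSO baseline despite antagonist label.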 The method, boiled down: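 Cells are grown 5 days in charcoal-stripped-FBS assay medium, plated, left 5 h, then dosed with compound and incubated 16 h. ONE-Glo reagent is added and luminescence read after 30 min.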
Assay [12] is described as follows: TOX21_PR_LUC_Followup_Antagonist_viability: Viability Assessment in the Tox21 HEK293 Progesterone Receptor (PR) Antagonism Luciferase Follow-Up Assay (AID 2283940). The method, boiled down: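 Multiplexed viability counter-screen: after 5 days in charcoal-stripped-FBS medium, HEK293-PR-A-luc cells are plated, pinned with DMSO-dissolved compounds for 16 h at 37C, and ATP content is quantified luminescently via CellTiter-Glo.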

Inconclusive results are not listed. Active and inactive are the calls of the source. How the source made its calls, unless noted: active means hit-call score of the fitted dose curve at least 0.9, where 1 is the maximum; inconclusive means response in the unintended direction; inactive means score below 0.9.

PGR (gene 5241), sequence (P06401 whole entry, looked up): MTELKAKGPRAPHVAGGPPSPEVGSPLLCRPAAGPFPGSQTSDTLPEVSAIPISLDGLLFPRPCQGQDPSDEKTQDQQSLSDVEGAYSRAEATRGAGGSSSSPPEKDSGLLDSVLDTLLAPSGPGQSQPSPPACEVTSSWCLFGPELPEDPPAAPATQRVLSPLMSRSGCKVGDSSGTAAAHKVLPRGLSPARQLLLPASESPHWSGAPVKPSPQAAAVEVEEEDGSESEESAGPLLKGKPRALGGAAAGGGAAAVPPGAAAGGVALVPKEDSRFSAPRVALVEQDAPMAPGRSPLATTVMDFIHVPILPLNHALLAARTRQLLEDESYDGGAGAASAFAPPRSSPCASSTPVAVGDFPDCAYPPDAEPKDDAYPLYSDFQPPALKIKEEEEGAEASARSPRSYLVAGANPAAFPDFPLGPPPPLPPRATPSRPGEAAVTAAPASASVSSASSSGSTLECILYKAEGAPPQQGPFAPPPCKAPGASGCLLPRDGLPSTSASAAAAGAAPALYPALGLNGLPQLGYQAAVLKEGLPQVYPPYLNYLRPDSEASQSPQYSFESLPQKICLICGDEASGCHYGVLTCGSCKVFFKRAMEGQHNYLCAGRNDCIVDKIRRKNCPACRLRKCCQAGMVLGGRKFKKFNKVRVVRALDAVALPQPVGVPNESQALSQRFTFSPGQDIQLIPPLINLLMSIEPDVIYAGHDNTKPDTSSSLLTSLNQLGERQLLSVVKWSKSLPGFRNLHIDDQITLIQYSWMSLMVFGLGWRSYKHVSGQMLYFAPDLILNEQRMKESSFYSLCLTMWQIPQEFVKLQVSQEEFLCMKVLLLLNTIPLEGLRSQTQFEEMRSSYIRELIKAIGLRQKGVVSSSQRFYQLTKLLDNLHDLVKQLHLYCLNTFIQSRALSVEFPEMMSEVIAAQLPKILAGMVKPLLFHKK

As to `O=C1CC2(CCCC2)CC(=O)N1CCCCN1CCN(c2ncccn2)CC1`, the call in assay [1], in assay [2], in assay [3], in assay [4], in assay [5] and in assay [6] was inactive.

Take `CCN(CC)CC(=O)OCC(=O)[C@@]1(O)CC[C@H]2[C@@H]3CCC4=CC(=O)CC[C@]4(C)[C@H]3[C@@H](O)C[C@@]21C`: the outcome in assay [7], in assay [8], in assay [9], in assay [11] and in assay [12] was inactive. In addition, the concentration at half-maximal activity (AC50) in [10] is 1.47 µM (active).

As for `CCC(=O)O[C@]1(C(=O)COC)[C@@H](C)C[C@H]2[C@@H]3CCC4=CC(=O)C=C[C@]4(C)C3(F)[C@@H](O)C[C@@]21C` (some centres undefined), the AC50 in assay [7] is 0.468 µM (active); in assay [10], 0.0067 µM (active). Further, the compound was classed as inactive in assay [8], in assay [9], in [11] and in assay [12].

For the compound `CC(=O)O[C@@H]1CC2C3CCc4cc(OC(=O)c5ccccc5)ccc4C3CCC2(C)[C@H]1OC(C)=O` (some centres undefined), the result in [7], in assay [8], in [9] and in assay [12] was inactive. For the same compound, the AC50 is 20.1 µM (active) in assay [10] and 1.05 µM (active) in assay [11].

The record behind these values is PubChem BioAssay (EPA / NIEHS).
